From article PMC11006913 come the findings set out here.

Numbering of substitutions follows the chain as printed.

Targets include HOXB4 (Homo sapiens, UniProt P17483 148-234, V174I); HOXD13 (Homo sapiens, UniProt P35453 263-343, T313R); SHOX (Homo sapiens, UniProt O15266 103-189, R173C); CRX (Homo sapiens, UniProt O43186 26-111, R41L).
Assay in all cases: PBM; 200 nM protein, PBS
Common to all, as to details: dsDNA, one strand shown

Test [1] concerns the target HOXB9 (Homo sapiens, UniProt P17482 171-250, T197M).
For test [2], the target named is HOXC9 (Homo sapiens, UniProt P31274 178-260, K195R).
Test [3] deals with HOXA7 (Homo sapiens, UniProt P31268 116-202).
Test [4] concerns the target HOXC10 (Homo sapiens, UniProt Q9NYD6 254-340).
The target of test [5] is ALX4 (Homo sapiens, UniProt Q9H161 200-286).
Test [6] concerns the target T1, PAX4 (Homo sapiens, UniProt O43316 9-242, R200K).
T1 sequence: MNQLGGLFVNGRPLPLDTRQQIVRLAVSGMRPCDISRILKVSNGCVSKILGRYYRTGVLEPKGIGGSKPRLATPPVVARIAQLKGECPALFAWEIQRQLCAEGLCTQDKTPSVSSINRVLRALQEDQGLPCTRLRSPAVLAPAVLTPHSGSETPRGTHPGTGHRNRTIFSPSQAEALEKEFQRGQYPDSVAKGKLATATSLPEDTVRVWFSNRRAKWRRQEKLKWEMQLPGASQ

Test [7] has as its target PRRX1 (Homo sapiens, UniProt P54821 80-166, F113S).
Test [8] concerns the target T2, PAX4 (Homo sapiens, UniProt O43316 9-242).
T2 sequence: T1 sequence with K192R

Test [9] addresses HOXB6 (Homo sapiens, UniProt P17509 132-218, K202E).
Test [10] concerns the target ALX4 (Homo sapiens, UniProt Q9H161 200-286, Q225E).
Test [11] deals with HOXA4 (Homo sapiens, UniProt Q00056 201-287, R217L).
Test [12] has as its target ALX1 (Homo sapiens, UniProt Q15699 118-204, L144V).
In test [13] the target is ALX3 (Homo sapiens, UniProt O95076 139-225, N203Q).
Test [14] concerns the target T3, PAX4 (Homo sapiens, UniProt O43316 9-242, R200Q).
T3 sequence: T1 sequence with K192Q

Test [15] deals with HOXC9 (Homo sapiens, UniProt P31274 178-260, R193K).
Test [16] has as its target ALX1 (Homo sapiens, UniProt Q15699 118-204, L144R).
In test [17] the target is T4, PAX4 (Homo sapiens, UniProt O43316 9-242, F177V).
T4 sequence: T1 sequence with F169V, K192R

For test [18], the target named is HOXC10 (Homo sapiens, UniProt Q9NYD6 254-340, K271E).
Test [19] addresses ALX3 (Homo sapiens, UniProt O95076 139-225).
The target of test [20] is T5, PAX4 (Homo sapiens, UniProt O43316 9-242, F177Y).
T5 sequence: T1 sequence with F169Y, K192R

Test [21] has as its target HESX1 (Homo sapiens, UniProt Q9UBX0 95-180, R109Q).
For test [22], the target named is ALX3 (Homo sapiens, UniProt O95076 139-225, L168Q).
The target in test [23] is HESX1 (Homo sapiens, UniProt Q9UBX0 95-180, P111T).
In test [24] the target is HOXB9 (Homo sapiens, UniProt P17482 171-250, R186Q).
Test [25] addresses HOXC9 (Homo sapiens, UniProt P31274 178-260, R222W).
In test [26] the target is ALX3 (Homo sapiens, UniProt O95076 139-225, L168V).
Test [27] deals with HESX1 (Homo sapiens, UniProt Q9UBX0 95-180, F115L).
In test [28] the target is VAX1 (Homo sapiens, UniProt Q5SQQ9 86-172, T142I).
Test [29] concerns the target T6, PAX4 (Homo sapiens, UniProt O43316 9-242, R227W).
T6 sequence: T1 sequence with K192R, R219W

Test [30] deals with HOXA7 (Homo sapiens, UniProt P31268 116-202, W177C).
Test [31] deals with HOXA4 (Homo sapiens, UniProt Q00056 201-287, W262F).
Test [32] deals with ALX3 (Homo sapiens, UniProt O95076 139-225, N203S).
Test [33] has as its target PRRX1 (Homo sapiens, UniProt P54821 80-166).
Test [34] concerns the target HOXB6 (Homo sapiens, UniProt P17509 132-218).
The target of test [35] is T7, VENTX (Homo sapiens, UniProt O95231 78-163, R121Q).
T7 sequence: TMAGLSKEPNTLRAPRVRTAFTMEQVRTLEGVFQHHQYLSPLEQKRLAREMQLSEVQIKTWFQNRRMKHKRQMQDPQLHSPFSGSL

Test [36] addresses VAX1 (Homo sapiens, UniProt Q5SQQ9 86-172).
Test [37] addresses VAX1 (Homo sapiens, UniProt Q5SQQ9 86-172, K157R).
Test [38] has as its target T8, VENTX (Homo sapiens, UniProt O95231 78-163, Y115F).
T8 sequence: T7 sequence with Y38F, Q44R

The target of test [39] is T9, VENTX (Homo sapiens, UniProt O95231 78-163).
T9 sequence: T7 sequence with Q44R

Test [40] concerns the target HOXA4 (Homo sapiens, UniProt Q00056 201-287, W262R).
The target in test [41] is HOXB9 (Homo sapiens, UniProt P17482 171-250).
The target of test [42] is HOXC9 (Homo sapiens, UniProt P31274 178-260).
In test [43] the target is HOXA4 (Homo sapiens, UniProt Q00056 201-287).
Sequence of HOXA4 (Homo sapiens, UniProt Q00056 201-287) (Q00056 201-287): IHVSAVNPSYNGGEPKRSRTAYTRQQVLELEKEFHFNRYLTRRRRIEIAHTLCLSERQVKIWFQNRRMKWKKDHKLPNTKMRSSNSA

Sequence of HOXA4 (Homo sapiens, UniProt Q00056 201-287, W262F) (Q00056 201-287 W262F): as the sequence (Q00056 201-287) above, with W62F counted along it
Sequence of HOXB6 (Homo sapiens, UniProt P17509 132-218, K202E) (P17509 132-218 K202E): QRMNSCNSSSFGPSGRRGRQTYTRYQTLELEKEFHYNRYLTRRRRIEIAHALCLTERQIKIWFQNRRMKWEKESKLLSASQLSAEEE
Sequence of HOXC9 (Homo sapiens, UniProt P31274 178-260, R222W) (P31274 178-260 R222W): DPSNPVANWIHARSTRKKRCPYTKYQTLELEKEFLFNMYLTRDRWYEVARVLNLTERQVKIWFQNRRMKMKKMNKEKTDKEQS
Sequence of VAX1 (Homo sapiens, UniProt Q5SQQ9 86-172, T142I) (Q5SQQ9 86-172 T142I): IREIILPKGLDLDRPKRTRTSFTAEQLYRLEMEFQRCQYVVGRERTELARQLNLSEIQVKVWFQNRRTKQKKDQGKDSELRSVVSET
Sequence of HOXB9 (Homo sapiens, UniProt P17482 171-250, T197M) (P17482 171-250 T197M): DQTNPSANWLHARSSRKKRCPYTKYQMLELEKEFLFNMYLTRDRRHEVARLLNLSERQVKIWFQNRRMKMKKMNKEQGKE
Sequence of ALX3 (Homo sapiens, UniProt O95076 139-225, N203S) (O95076 139-225 N203S): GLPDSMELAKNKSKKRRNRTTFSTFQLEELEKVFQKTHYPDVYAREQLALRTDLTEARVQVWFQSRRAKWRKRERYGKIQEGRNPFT
Sequence of HOXC9 (Homo sapiens, UniProt P31274 178-260, R193K) (P31274 178-260 R193K): as the sequence (P31274 178-260 R222W) above, with R16K, W45R counted along it
Sequence of HOXA4 (Homo sapiens, UniProt Q00056 201-287, R217L) (Q00056 201-287 R217L): as the sequence (Q00056 201-287) above, with R17L counted along it
Sequence of ALX3 (Homo sapiens, UniProt O95076 139-225, N203Q) (O95076 139-225 N203Q): as the sequence (O95076 139-225 N203S) above, with S65Q counted along it
Sequence of ALX3 (Homo sapiens, UniProt O95076 139-225) (O95076 139-225): as the sequence (O95076 139-225 N203S) above, with S65N counted along it
Sequence of HOXC9 (Homo sapiens, UniProt P31274 178-260, K195R) (P31274 178-260 K195R): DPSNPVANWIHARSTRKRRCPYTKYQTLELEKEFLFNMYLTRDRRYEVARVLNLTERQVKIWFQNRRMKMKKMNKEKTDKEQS
Sequence of HOXB9 (Homo sapiens, UniProt P17482 171-250, R186Q) (P17482 171-250 R186Q): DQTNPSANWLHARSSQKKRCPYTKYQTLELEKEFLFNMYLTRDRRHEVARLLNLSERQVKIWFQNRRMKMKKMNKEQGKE
Sequence of HOXB6 (Homo sapiens, UniProt P17509 132-218) (P17509 132-218): as the sequence (P17509 132-218 K202E) above, with E71K counted along it
Sequence of PRRX1 (Homo sapiens, UniProt P54821 80-166, F113S) (P54821 80-166 F113S): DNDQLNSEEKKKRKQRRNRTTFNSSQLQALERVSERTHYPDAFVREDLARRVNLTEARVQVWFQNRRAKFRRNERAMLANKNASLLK
Sequence of PRRX1 (Homo sapiens, UniProt P54821 80-166) (P54821 80-166): as the sequence (P54821 80-166 F113S) above, with S34F counted along it
Sequence of HOXC10 (Homo sapiens, UniProt Q9NYD6 254-340, K271E) (Q9NYD6 254-340 K271E): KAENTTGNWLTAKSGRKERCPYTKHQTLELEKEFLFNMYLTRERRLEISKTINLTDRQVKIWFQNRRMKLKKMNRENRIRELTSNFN
Sequence of HESX1 (Homo sapiens, UniProt Q9UBX0 95-180, F115L) (Q9UBX0 95-180 F115L): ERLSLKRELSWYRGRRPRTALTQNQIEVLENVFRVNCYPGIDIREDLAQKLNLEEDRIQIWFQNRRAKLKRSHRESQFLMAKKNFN
Sequence of HOXA7 (Homo sapiens, UniProt P31268 116-202, W177C) (P31268 116-202 W177C): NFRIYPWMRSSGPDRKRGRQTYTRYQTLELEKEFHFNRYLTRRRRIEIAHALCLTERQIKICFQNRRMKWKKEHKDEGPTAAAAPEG
Sequence of ALX1 (Homo sapiens, UniProt Q15699 118-204, L144V) (Q15699 118-204 L144V): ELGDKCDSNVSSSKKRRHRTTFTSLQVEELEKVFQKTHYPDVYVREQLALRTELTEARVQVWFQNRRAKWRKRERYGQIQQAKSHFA
Sequence of VAX1 (Homo sapiens, UniProt Q5SQQ9 86-172, K157R) (Q5SQQ9 86-172 K157R): as the sequence (Q5SQQ9 86-172 T142I) above, with I57T, K72R counted along it
Sequence of HOXA7 (Homo sapiens, UniProt P31268 116-202) (P31268 116-202): as the sequence (P31268 116-202 W177C) above, with C62W counted along it
Sequence of CRX (O43186 26-111 R41L): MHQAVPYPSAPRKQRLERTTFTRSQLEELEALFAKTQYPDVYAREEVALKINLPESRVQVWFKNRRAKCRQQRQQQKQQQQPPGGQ
Sequence of HOXD13 (P35453 263-343 T313R): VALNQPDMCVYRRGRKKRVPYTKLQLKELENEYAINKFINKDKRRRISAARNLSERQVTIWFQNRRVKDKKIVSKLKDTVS
Sequence of HOXC10 (Homo sapiens, UniProt Q9NYD6 254-340) (Q9NYD6 254-340): as the sequence (Q9NYD6 254-340 K271E) above, with E18K counted along it
Sequence of ALX4 (Homo sapiens, UniProt Q9H161 200-286, Q225E) (Q9H161 200-286 Q225E): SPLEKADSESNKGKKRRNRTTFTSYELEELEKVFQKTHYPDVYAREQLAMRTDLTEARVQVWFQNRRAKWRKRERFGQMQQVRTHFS
Sequence of ALX3 (Homo sapiens, UniProt O95076 139-225, L168V) (O95076 139-225 L168V): as the sequence (O95076 139-225 N203S) above, with L30V, S65N counted along it
Sequence of HOXB4 (P17483 148-234 V174I): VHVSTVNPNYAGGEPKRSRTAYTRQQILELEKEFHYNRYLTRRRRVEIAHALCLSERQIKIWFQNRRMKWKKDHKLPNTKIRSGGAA
Sequence of HOXA4 (Homo sapiens, UniProt Q00056 201-287, W262R) (Q00056 201-287 W262R): as the sequence (Q00056 201-287) above, with W62R counted along it
Sequence of HESX1 (Homo sapiens, UniProt Q9UBX0 95-180, R109Q) (Q9UBX0 95-180 R109Q): as the sequence (Q9UBX0 95-180 F115L) above, with R15Q, L21F counted along it
Sequence of SHOX (O15266 103-189 R173C): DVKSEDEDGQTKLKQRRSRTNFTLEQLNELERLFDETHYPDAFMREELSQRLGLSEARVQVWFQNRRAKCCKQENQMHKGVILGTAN
Sequence of HOXC9 (Homo sapiens, UniProt P31274 178-260) (P31274 178-260): as the sequence (P31274 178-260 R222W) above, with W45R counted along it
Sequence of HOXB9 (Homo sapiens, UniProt P17482 171-250) (P17482 171-250): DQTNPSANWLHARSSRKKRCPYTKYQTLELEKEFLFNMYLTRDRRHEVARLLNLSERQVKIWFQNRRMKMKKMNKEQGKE
Sequence of HESX1 (Homo sapiens, UniProt Q9UBX0 95-180, P111T) (Q9UBX0 95-180 P111T): as the sequence (Q9UBX0 95-180 F115L) above, with P17T, L21F counted along it
Sequence of VAX1 (Homo sapiens, UniProt Q5SQQ9 86-172) (Q5SQQ9 86-172): as the sequence (Q5SQQ9 86-172 T142I) above, with I57T counted along it
Sequence of ALX3 (Homo sapiens, UniProt O95076 139-225, L168Q) (O95076 139-225 L168Q): as the sequence (O95076 139-225 N203S) above, with L30Q, S65N counted along it
Sequence of ALX1 (Homo sapiens, UniProt Q15699 118-204, L144R) (Q15699 118-204 L144R): as the sequence (Q15699 118-204 L144V) above, with V27R counted along it
Sequence of ALX4 (Homo sapiens, UniProt Q9H161 200-286) (Q9H161 200-286): as the sequence (Q9H161 200-286 Q225E) above, with E26Q counted along it

As for ATTAATAA, the binding signal in the test with HOXB9 [1] was 10.1 upbm affinity estimate (log intensity, higher = more binding, comparable within an allelic series); with HOXC9 [2], 12.6 upbm affinity estimate (log intensity, higher = more binding, comparable within an allelic series); in the test with HOXA7 [3], 11.2 upbm affinity estimate (log intensity, higher = more binding, comparable within an allelic series); in the test with HOXC10 [4] it was 12.2 upbm affinity estimate (log intensity, higher = more binding, comparable within an allelic series); with ALX4 [5], 13.5 upbm affinity estimate (log intensity, higher = more binding, comparable within an allelic series); in the test with PAX4 [6] it was 11.7 upbm affinity estimate (log intensity, higher = more binding, comparable within an allelic series). Also, the binding signal in the test with PRRX1 [7] is 11.2 upbm affinity estimate (log intensity, higher = more binding, comparable within an allelic series); with PAX4 [8], 12.1 upbm affinity estimate (log intensity, higher = more binding, comparable within an allelic series); with HOXB6 [9], 10.1 upbm affinity estimate (log intensity, higher = more binding, comparable within an allelic series); with ALX4 [10], 12.8 upbm affinity estimate (log intensity, higher = more binding, comparable within an allelic series); with HOXA4 [11], 12 upbm affinity estimate (log intensity, higher = more binding, comparable within an allelic series); with HOXB4 it was 13.6 upbm affinity estimate (log intensity, higher = more binding, comparable within an allelic series). Moreover, the binding signal with ALX1 [12] is 11.4 upbm affinity estimate (log intensity, higher = more binding, comparable within an allelic series); with ALX3 [13], 8.66 upbm affinity estimate (log intensity, higher = more binding, comparable within an allelic series); in the test with HOXD13 it was 10.8 upbm affinity estimate (log intensity, higher = more binding, comparable within an allelic series); with PAX4 [14], 11.9 upbm affinity estimate (log intensity, higher = more binding, comparable within an allelic series); in the test with SHOX, 9.26 upbm affinity estimate (log intensity, higher = more binding, comparable within an allelic series); with HOXC9 [15], 12.5 upbm affinity estimate (log intensity, higher = more binding, comparable within an allelic series). The binding signal was 11.2 upbm affinity estimate (log intensity, higher = more binding, comparable within an allelic series) in the test with ALX1 [16]; 10.7 upbm affinity estimate (log intensity, higher = more binding, comparable within an allelic series) in the test with PAX4 [17]; 11.8 upbm affinity estimate (log intensity, higher = more binding, comparable within an allelic series) in the test with HOXC10 [18]; 12.2 upbm affinity estimate (log intensity, higher = more binding, comparable within an allelic series) with ALX3 [19]; 11 upbm affinity estimate (log intensity, higher = more binding, comparable within an allelic series) with PAX4 [20]; 8.97 upbm affinity estimate (log intensity, higher = more binding, comparable within an allelic series) in the test with HESX1 [21]. Besides, the binding signal was 10.2 upbm affinity estimate (log intensity, higher = more binding, comparable within an allelic series) in the test with ALX3 [22]; 10.2 upbm affinity estimate (log intensity, higher = more binding, comparable within an allelic series) with HESX1 [23]; 11.4 upbm affinity estimate (log intensity, higher = more binding, comparable within an allelic series) in the test with HOXB9 [24]; 11.2 upbm affinity estimate (log intensity, higher = more binding, comparable within an allelic series) in the test with HOXC9 [25]; 9.99 upbm affinity estimate (log intensity, higher = more binding, comparable within an allelic series) in the test with ALX3 [26]; 8.16 upbm affinity estimate (log intensity, higher = more binding, comparable within an allelic series) with HESX1 [27]. The binding signal was 12.3 upbm affinity estimate (log intensity, higher = more binding, comparable within an allelic series) in the test with VAX1 [28]; 11 upbm affinity estimate (log intensity, higher = more binding, comparable within an allelic series) with PAX4 [29]; 9.01 upbm affinity estimate (log intensity, higher = more binding, comparable within an allelic series) with HOXA7 [30]; 11.4 upbm affinity estimate (log intensity, higher = more binding, comparable within an allelic series) with HOXA4 [31]; 8.71 upbm affinity estimate (log intensity, higher = more binding, comparable within an allelic series) with ALX3 [32]; 13.2 upbm affinity estimate (log intensity, higher = more binding, comparable within an allelic series) with PRRX1 [33]. For the same sequence, in the test with HOXB6 [34], the binding signal is 11.7 upbm affinity estimate (log intensity, higher = more binding, comparable within an allelic series).
CACATTAG: the binding signal with VENTX [35] is 11 upbm affinity estimate (log intensity, higher = more binding, comparable within an allelic series); with ALX3 [13], 8.26 upbm affinity estimate (log intensity, higher = more binding, comparable within an allelic series); with ALX3 [19], 10.6 upbm affinity estimate (log intensity, higher = more binding, comparable within an allelic series); with VAX1 [36], 11.3 upbm affinity estimate (log intensity, higher = more binding, comparable within an allelic series); with VAX1 [28], 10.8 upbm affinity estimate (log intensity, higher = more binding, comparable within an allelic series); in the test with ALX3 [32], 8.21 upbm affinity estimate (log intensity, higher = more binding, comparable within an allelic series). The binding signal with VAX1 [37] is 11 upbm affinity estimate (log intensity, higher = more binding, comparable within an allelic series).
For the sequence ATAATCGG, the binding signal with VENTX [35] was 10.6 upbm affinity estimate (log intensity, higher = more binding, comparable within an allelic series); with VENTX [38], 10.7 upbm affinity estimate (log intensity, higher = more binding, comparable within an allelic series).
As to CCGATTAG, the binding signal with VENTX [35] was 11.6 upbm affinity estimate (log intensity, higher = more binding, comparable within an allelic series); with VENTX [39], 12.9 upbm affinity estimate (log intensity, higher = more binding, comparable within an allelic series); in the test with VENTX [38] it was 11.6 upbm affinity estimate (log intensity, higher = more binding, comparable within an allelic series); with CRX, 11.4 upbm affinity estimate (log intensity, higher = more binding, comparable within an allelic series).
For the sequence TAATCGGA, the binding signal with VENTX [35] is 10.4 upbm affinity estimate (log intensity, higher = more binding, comparable within an allelic series); with VENTX [38] it was 10.6 upbm affinity estimate (log intensity, higher = more binding, comparable within an allelic series).
Take GGGATCCC: the binding signal in the test with HOXB9 [1] is 8.56 upbm affinity estimate (log intensity, higher = more binding, comparable within an allelic series); with HOXA4 [40] it was 9.85 upbm affinity estimate (log intensity, higher = more binding, comparable within an allelic series); with HOXC9 [2] it was 9.54 upbm affinity estimate (log intensity, higher = more binding, comparable within an allelic series); with HOXB6 [9], 9.02 upbm affinity estimate (log intensity, higher = more binding, comparable within an allelic series); with HOXA4 [11] it was 9.68 upbm affinity estimate (log intensity, higher = more binding, comparable within an allelic series); with HOXB9 [41] it was 8.21 upbm affinity estimate (log intensity, higher = more binding, comparable within an allelic series). The binding signal with HOXC9 [42] was 9.51 upbm affinity estimate (log intensity, higher = more binding, comparable within an allelic series); with HOXC9 [15] it was 9.56 upbm affinity estimate (log intensity, higher = more binding, comparable within an allelic series); with HOXA4 [43] it was 9.71 upbm affinity estimate (log intensity, higher = more binding, comparable within an allelic series); with HOXB9 [24] it was 8.25 upbm affinity estimate (log intensity, higher = more binding, comparable within an allelic series); with HOXC9 [25], 9.68 upbm affinity estimate (log intensity, higher = more binding, comparable within an allelic series); with HOXA4 [31] it was 9.89 upbm affinity estimate (log intensity, higher = more binding, comparable within an allelic series). Moreover, in the test with HOXB6 [34], the binding signal is 9.02 upbm affinity estimate (log intensity, higher = more binding, comparable within an allelic series).
